Compound activity (PubChem)
TIM10 inh = growth inhibitors of TIM10 yeast strain; S. cerevisiae TIM10 strain growth, BacTiter-Glo luminescence, 24 h; inhibition, % at 10 µM; 330,000 tested, 1.4% active; AID 463195;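 active means inhibition of 40% or more at the single tested concentration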;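 further: wild-type TIM10 isogenic control strain grown at permissive 25 °C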
tim23-1 inh = inhibits growth of tim23-1 mutant yeast. S. cerevisiae tim23-1 growth, BacTiter-Glo luminescence, 24 h. inhibition, % at 20 µM. 330,000 tested, 1.3% active. AID 463212;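 active means growth inhibition of the mutant yeast at or above 50%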;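 further: temperature-sensitive mutant grown at 25 °C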
PfHsp90 set2 = growth inhibition of yeast expressing Plasmodium Hsp90 | S. cerevisiae expressing PfHsp90, BacTiter-Glo ATP, 48 h; yeast lacking PDR1 and PDR3 efflux regulators | 310,000 tested, 0.32% active | inhibition, % at 9.4 µM;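 active means every replicate shows inhibition above about 80%, whatever the replicate mean, limit read from the data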
Beta2AR agonist = agonists of human beta-2 adrenergic receptor inducing internalization | Am2.2-beta2AR cells, FAP receptor internalization, flow cytometry | response, % (concentration not given with the values) | 340,000 tested, 0.43% active;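 active means response above a set limit, near 3 SD of response in nonfluorescent compounds, cut at about 42% in these data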
Target sequence (P07550 whole entry, looked up): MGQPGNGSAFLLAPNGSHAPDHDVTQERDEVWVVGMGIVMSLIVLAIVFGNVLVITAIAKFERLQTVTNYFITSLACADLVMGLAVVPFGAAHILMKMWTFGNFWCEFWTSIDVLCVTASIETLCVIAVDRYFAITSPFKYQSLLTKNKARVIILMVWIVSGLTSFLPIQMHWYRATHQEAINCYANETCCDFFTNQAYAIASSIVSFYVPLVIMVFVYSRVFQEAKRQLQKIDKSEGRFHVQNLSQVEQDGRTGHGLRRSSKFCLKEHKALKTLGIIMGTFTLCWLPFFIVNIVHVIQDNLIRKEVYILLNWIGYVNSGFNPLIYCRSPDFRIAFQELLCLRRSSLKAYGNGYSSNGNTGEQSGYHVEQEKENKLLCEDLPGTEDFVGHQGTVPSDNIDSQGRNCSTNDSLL
tim10-1 inh = growth inhibitors of tim10-1 mutant yeast; S. cerevisiae tim10-1 ts strain growth, BacTiter-Glo, 24 h; inhibition, % at 20 µM; 330,000 tested, 2.2% active;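 active means inhibition of at least 40%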;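 further: mutant grown at 25 °C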
tim10 confirm = confirmation of TIM10 yeast growth inhibitors. shares compounds with TIM10 inh. S. cerevisiae tim10 strain growth, BacTiter-Glo luminescence, 24 h. inhibition, % at 10 µM. 4,600 tested, 63% active;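 active means inhibition of yeast growth at or above a set limit in either of two replicates at 10 µM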; further: this counterscreen used the strain with wild-type TIM10
tim23-1 confirm = tim23-1 yeast growth inhibition, confirmed; shares compounds with tim23-1 inh; S. cerevisiae tim23-1 growth, BacTiter-Glo luminescence, 24 h; inhibition, % at 20 µM; 4,400 tested, 83% active; AID 463218;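 active means inhibition above about 39% in either of two replicate wells at 20 µM, limit read from the data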;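 further: temperature-sensitive tim23-1 mutant grown at 25 °C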
Numbers stand for hits; n = inactive; x = no result given. Most compounds without a hit are left out; they make up all but 3.8% or so of the library.

SMILES	TIM10 inh	tim23-1 inh	PfHsp90 set2	Beta2AR agonist	tim10-1 inh	tim10 confirm	tim23-1 confirm
CCCOc1ccc(CSc2nc3ccccc3[nH]2)cc1	47	64	x	n	n	36	49
CC(C)=CC(=O)OCC(=O)Nc1ccc(SC(F)F)cc1	n	n	n	n	n	x	x
Clc1ccc(-c2nnc(NCc3ccccc3)c3ccccc23)cc1	54	68	n	n	n	57	71
O=C(CNC(=S)NC(=O)c1cccs1)c1ccccc1	44	63	n	n	n	n	67
O=C(Cc1ccccc1[N+](=O)[O-])NCC(O)c1ccc2c(c1)OCO2 (centres undefined)	x	x	n	n	x	x	x
N#CC(C(=O)c1ccccc1Cl)=C1SCCCS1	42	69	n	n	n	40	52
CCc1sc(C(=O)Nc2ccc3c(c2)OCCO3)cc1Br	54	79	n	n	n	47	85
Cc1cccc2cc(/C=C/C(=O)c3ccco3)c(Cl)nc12	43	50	x	n	n	n	52
CCOC(=O)c1ccccc1NC(=O)C1CC(=O)N(C2CCCC2)C1 (centres undefined)	x	x	n	n	x	x	x
O=[N+]([O-])c1ccc(NN=Cc2ccccc2O)nc1	x	x	n	n	x	x	x
Cc1nn2c(NCc3ccccn3)c3c(nc2c1-c1ccccc1)CCC3	55	56	x	n	n	52	57
CC(=O)c1ccc(N2CCN(c3ncccn3)CC2)cc1	n	n	n	n	n	x	x
Cc1ccc(/C=C(\C#N)C(=O)N2CCCC2)c(C)c1	45	52	n	n	n	39	50
CCN(CC)c1ccc(C2C3CCCCC3(O)CCN2CC(=O)N2CCCCC2)cc1 (centres undefined)	n	n	n	n	n	x	x
COc1ccc(C(=O)/C=C/C(=O)N(CC(=O)NC2CCCCC2)Cc2cccs2)c(O)c1	49	62	94	115	n	47	36
Cc1ccc(-c2nnc(N3CCN(c4ccccn4)CC3)c3ccccc23)cc1	48	65	n	n	n	n	72
CC(=O)C1CCC2C3CCC4=CC(=O)CCC4(C)C3(F)C(O)CC12C (centres undefined)	x	x	n	n	x	x	x
CC(=O)Nc1ccc(NC2=C/C(=N/S(=O)(=O)c3cccs3)c3ccccc3C2=O)cc1	n	n	n	n	n	x	x
Cn1cnc(C(=O)NCc2ccc(CNC(=O)OC(C)(C)C)cc2)c1C(=O)NCc1ccc(CNC(=O)OC(C)(C)C)cc1	n	n	x	n	n	x	x
O=S(=O)(NC1CCSc2ccccc21)c1ccc(Cl)nc1 (centres undefined)	n	n	n	n	n	x	x
CC(C)n1nc(C(=O)Nc2cccc(S(=O)(=O)N3CCOCC3)c2)c2ccccc2c1=O	n	n	n	n	n	x	x
CCOc1ccc(C2=NNC(c3cccs3)=Nc3ccc(OC)cc32)cc1	55	64	n	n	n	43	70
Cc1ccc2nc(N3CCN(c4cccc(C)c4C)CC3)c3nnnn3c2c1	n	n	n	n	n	x	x
N#Cc1nc(NCC(F)F)nc(Nc2cc(F)cc(F)c2)n1	42	69	n	n	n	50	65
CC(=O)c1ccc(S(=O)(=O)N2CCN(C(=O)c3ccc(COc4ccccc4)o3)CC2)cc1	n	n	x	n	n	x	x
SMILES	TIM10 inh	tim23-1 inh	PfHsp90 set2	Beta2AR agonist	tim10-1 inh	tim10 confirm	tim23-1 confirm
COc1ccc(N2CCN(Cc3nc(N)nc(Nc4ccc(C)c(Cl)c4)n3)CC2)cc1	n	n	n	n	n	x	x
NNc1nc2c(Cl)c(Cl)ccc2s1	41	68	n	n	n	28	52
C=CCOc1cccc(C(=O)/C=C2/C(=O)Nc3ccccc32)c1	85	76	n	78	n	80	n
O=C(COC(=O)CCS(=O)(=O)c1ccccc1)Nc1ccc(N2CCCCC2)cc1	n	n	n	n	n	x	x
Cc1cc(C)c2c(=O)n(CC(=O)Nc3cccc(Cl)c3C)sc2n1	n	n	n	n	n	x	x
Oc1c(Br)cc(Br)cc1C=Nc1ccc2c(c1)OCO2	66	82	n	n	n	52	72
Cc1cccc(N2CCN(S(=O)(=O)c3ccc4c(c3)NC(=O)CS4)CC2)c1C	40	63	n	n	n	36	n
N#C/C(=C/c1cccc(O)c1)C(=O)NCc1ccc(Cl)cc1	71	77	n	n	n	77	75
OCCSc1nc(-c2cccnc2)nc2ccccc12	n	n	n	n	n	x	x
C[C@@H]1Cc2c(O)c(O)cc(O)c2C(=O)O1	n	n	n	n	n	x	x
COc1ccc(CCNC(=S)NC(=O)c2cc(OC)c(OC)c(OC)c2)cc1OC	n	n	n	n	n	x	x
COc1cc(C2c3cc4c(cc3OC(NCCc3ccccc3)C2C)OCO4)cc(OC)c1OC (centres undefined)	x	x	n	n	x	x	x
Cc1cc(C)c2c(N)c(C(=O)C(C)(C)C)sc2n1	n	n	n	n	n	x	x
O=C1c2sc3nc4ccccc4n3c2C(=O)N1c1ccccc1Cl	60	56	n	46	n	59	n
Cn1ccnc1COc1ccc(/C=N/O)cc1	n	n	n	n	n	x	x
Cc1ccc(S(=O)(=O)N2CCOCC2)cc1C(=O)NCCN1C(=O)S/C(=C\c2ccccc2Cl)C1=O	n	n	n	n	n	x	x
COc1cc(C(=O)Oc2cc(N)n(S(=O)(=O)c3ccccc3)n2)cc(OC)c1OC	n	n	n	n	n	x	x
O=S(=O)(c1ccc(SCCOc2ccc(Cl)cc2)nc1)N1CCCC1	n	n	n	n	n	x	x
COc1ccc(N2CCC(CNC(=S)Nc3cccc(C)c3)C2)cc1 (centres undefined)	n	n	n	n	n	x	x
Oc1c(Br)cc(Br)cc1C=Nc1ccc2c(c1)OCCO2	56	84	n	n	n	34	92
Cc1ccccc1C(=O)N/N=C/c1ccc([N+](=O)[O-])s1	52	76	n	n	n	47	66
O=C(CCN1C(=O)C2CC=CCC2C1=O)Nc1ccc(S(=O)(=O)N2CCCCC2)cc1 (centres undefined)	n	n	n	n	n	x	x
COc1ccccc1C/C(N)=N/OC(=O)c1ccc2c(c1)OCO2	71	72	n	n	n	80	77
Cc1cc(C)c(C(=O)COC(=O)c2cc([N+](=O)[O-])ccc2N2CCOCC2)cc1C	n	n	n	n	n	x	x
OCC1(Cc2cccc(C(F)(F)F)c2)CCN(Cc2cc3ccccc3o2)CC1	n	n	n	n	n	x	x
N#CC1(c2nc3ccccc3[nH]2)CC1c1ccc2c(c1)OCO2 (centres undefined)	56	56	x	n	n	32	72
COc1ccc(/C=C(\NC(=O)c2ccc([N+](=O)[O-])cc2)C(=O)NCCCN2CCOCC2)cc1	n	n	n	n	n	x	x
Cn1c(CSc2nc3ccccc3s2)nc2ccccc21	46	58	n	n	n	43	65
CN1CCc2cc3c(c4c2[C@H]1[C@H](O)c1ccccc1-4)OCO3	53	58	n	n	n	68	63
O=C(CNC(=O)C12CC3CC(CC(C3)C1)C2)Nc1ncccc1O	n	n	n	n	n	x	x
